Assay results taken from PubChem BioAssay AID1159580 (chemical genetic matrix, 2015).
“And” between values parts separate entries of the source, which are not always exact repeats. Equal values may be shown once. Out of some 5,500 compounds screened, about 2,000 (36%) were called active. Not shown: some 18% with an inconclusive outcome. Some of the results follow. Unmarked numbers belong to inactive results. No stated cut-off is given here; in the data, active means normalized growth mostly below about 0.91 (no sharp cut-off); inconclusive means no clear call, values can overlap the other calls; inactive means mostly above about 0.92.

Experiment: chemical genetic growth profiling, strain panel (AID 1159580);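 further: tested at 20 µM; growth read once vehicle control cultures reached saturation at 30 °C; 1 = growth at the plate median or of vehicle wells; lower values mean less growth of the strain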
Conditions: growth OD

Which results are given for `COc1ccc(-c2cc(=O)c3c(O)cc(O)cc3o2)cc1O`?
normalized growth (S. cerevisiae deletion strains, locus YAL013W, strain DEP1, hits give low values): 1; normalized growth (S. cerevisiae deletion strains, locus YBR021W, strain FUR4, hits give low values): 0.985; normalized growth (S. cerevisiae deletion strains, locus YBR229C, strain ROT2, hits give low values): 0.987; normalized growth (S. cerevisiae deletion strains, locus YCL029C, strain bik1, hits give low values): 0.997; normalized growth (S. cerevisiae deletion strains, locus YDL035C, strain GPR1, hits give low values): 0.983; normalized growth (S. cerevisiae deletion strains, locus YDL074C, strain BRE1, hits give low values): 0.969; normalized growth (S. cerevisiae deletion strains, locus YDL101C, strain DUN1, hits give low values): 0.998; normalized growth (S. cerevisiae deletion strains, locus YDL134C, strain PPH21, hits give low values): 0.993; normalized growth (S. cerevisiae deletion strains, locus YDL185W, strain tfp1, hits give low values): 1.01; normalized growth (S. cerevisiae deletion strains, locus YDL192W, strain arf1, hits give low values): 0.999; normalized growth (S. cerevisiae deletion strains, locus YDR101C, strain arx1, hits give low values): 0.98; normalized growth (S. cerevisiae deletion strains, locus YDR150W, strain NUM1, hits give low values): 1; normalized growth (S. cerevisiae deletion strains, locus YDR162C, strain NBP2, hits give low values): 0.961; normalized growth (S. cerevisiae deletion strains, locus YDR318W, strain mcm21, hits give low values): 0.995; normalized growth (S. cerevisiae deletion strains, locus YDR388W, hits give low values): 0.993; normalized growth (S. cerevisiae deletion strains, locus YDR502C, strain sam2, hits give low values): 0.975; normalized growth (S. cerevisiae deletion strains, locus YEL061C, strain CIN8, hits give low values): 0.994; normalized growth (S. cerevisiae deletion strains, locus YER110C, hits give low values): 1; normalized growth (S. cerevisiae deletion strains, locus YER155C, strain BEM2, hits give low values): 1; normalized growth (S. cerevisiae deletion strains, locus YER167W, strain BCK2, hits give low values): 0.997; normalized growth (S. cerevisiae deletion strains, locus YGL078C, strain dbp3, hits give low values): 0.989; normalized growth (S. cerevisiae deletion strains, locus YGL086W, strain mad1, hits give low values): 0.981; normalized growth (S. cerevisiae deletion strains, locus YGL248W, strain PDE1, hits give low values): 0.997; normalized growth (S. cerevisiae deletion strains, locus YGR078C, strain PAC10, hits give low values): 0.952; normalized growth (S. cerevisiae deletion strains, locus YGR135W, strain pre9, hits give low values): 0.962; normalized growth (S. cerevisiae deletion strains, locus YGR229C, strain SMI1, hits give low values): 0.937; normalized growth (S. cerevisiae deletion strains, locus YGR252W, strain gcn5, hits give low values): 0.96; normalized growth (S. cerevisiae deletion strains, locus YHR030C, strain SLT2, hits give low values): 0.997 and 1.02; normalized growth (S. cerevisiae deletion strains, locus YHR079C, strain IRE1 (second series), hits give low values): 0.983; normalized growth (S. cerevisiae deletion strains, locus YHR079C, strain IRE1, hits give low values): 1.01; normalized growth (S. cerevisiae deletion strains, locus YHR094C, strain hxt1, hits give low values): 1; normalized growth (S. cerevisiae deletion strains, locus YHR129C, strain ARP1, hits give low values): 0.989; normalized growth (S. cerevisiae deletion strains, locus YHR200W, strain rpn10, hits give low values): 0.99; normalized growth (S. cerevisiae deletion strains, locus YIL066C, strain RNR3, hits give low values): 0.987; normalized growth (S. cerevisiae deletion strains, locus YIL073C, strain SPO22, hits give low values): 1.02; normalized growth (S. cerevisiae deletion strains, locus YIL125W, strain kgd1, hits give low values): 0.995; normalized growth (S. cerevisiae deletion strains, locus YIR030C, strain dcg1, hits give low values): 0.991; normalized growth (S. cerevisiae deletion strains, locus YJL095W, strain BCK1, hits give low values): 0.944 and 0.996; normalized growth (S. cerevisiae deletion strains, locus YJL134W, strain LCB3, hits give low values): 0.998; normalized growth (S. cerevisiae deletion strains, locus YJL168C, strain set2, hits give low values): 0.998; normalized growth (S. cerevisiae deletion strains, locus YJL187C, strain SWE1 (second series), hits give low values): 0.967; normalized growth (S. cerevisiae deletion strains, locus YJR043C, strain POL32, hits give low values): 0.998; normalized growth (S. cerevisiae deletion strains, locus YJR066W, strain TOR1, hits give low values): 0.986; normalized growth (S. cerevisiae deletion strains, locus YJR075W, strain HOC1, hits give low values): 1.04; normalized growth (S. cerevisiae deletion strains, locus YKL009W, strain mrt4, hits give low values): 0.89; normalized growth (S. cerevisiae deletion strains, locus YKL068W, hits give low values): 0.968; normalized growth (S. cerevisiae deletion strains, locus YKL085W, strain MDH1 (second series), hits give low values): 0.913 (active); normalized growth (S. cerevisiae deletion strains, locus YKL085W, strain MDH1, hits give low values): 0.913 (active); normalized growth (S. cerevisiae deletion strains, locus YKL190W, strain CNB1, hits give low values): 0.993; normalized growth (S. cerevisiae deletion strains, locus YKR001C, strain vps1, hits give low values): 1; normalized growth (S. cerevisiae deletion strains, locus YLR039C, strain RIC1, hits give low values): 0.928; normalized growth (S. cerevisiae deletion strains, locus YLR058C, strain SHM2, hits give low values): 0.989; normalized growth (S. cerevisiae deletion strains, locus YLR102C, strain apc9, hits give low values): 0.995; normalized growth (S. cerevisiae deletion strains, locus YLR113W, strain HOG1, hits give low values): 0.888; normalized growth (S. cerevisiae deletion strains, locus YLR262C, strain YPT6, hits give low values): 0.921; normalized growth (S. cerevisiae deletion strains, locus YLR268W, strain sec22, hits give low values): 0.944; normalized growth (S. cerevisiae deletion strains, locus YLR330W, strain CHS5, hits give low values): 0.999; normalized growth (S. cerevisiae deletion strains, locus YLR342W, strain FKS1 (second series), hits give low values): 1.02; normalized growth (S. cerevisiae deletion strains, locus YLR371W, strain rom2, hits give low values): 0.99; normalized growth (S. cerevisiae deletion strains, locus YLR418C, strain cdc73, hits give low values): 0.925; normalized growth (S. cerevisiae deletion strains, locus YML016C, strain PPZ1, hits give low values): 0.991; normalized growth (S. cerevisiae deletion strains, locus YML032C, strain rad52, hits give low values): 1.01; normalized growth (S. cerevisiae deletion strains, locus YML124C, strain tub3, hits give low values): 0.988; normalized growth (S. cerevisiae deletion strains, locus YMR078C, strain ctf18, hits give low values): 1; normalized growth (S. cerevisiae deletion strains, locus YMR223W, strain ubp8, hits give low values): 0.993; normalized growth (S. cerevisiae deletion strains, locus YMR263W, strain SAP30, hits give low values): 0.982; normalized growth (S. cerevisiae deletion strains, locus YMR307W, strain GAS1, hits give low values): 1.08; normalized growth (S. cerevisiae deletion strains, locus YNL067W, strain RPL9B, hits give low values): 0.983; normalized growth (S. cerevisiae deletion strains, locus YNL128W, strain TEP1, hits give low values): 0.988; normalized growth (S. cerevisiae deletion strains, locus YNL153C, strain GIM3, hits give low values): 0.958; normalized growth (S. cerevisiae deletion strains, locus YNL183C, strain NPR1, hits give low values): 0.921; normalized growth (S. cerevisiae deletion strains, locus YNL233W, strain BNI4, hits give low values): 0.947; normalized growth (S. cerevisiae deletion strains, locus YNL250W, strain rad50, hits give low values): 1; normalized growth (S. cerevisiae deletion strains, locus YNL271C, strain bni1, hits give low values): 1; normalized growth (S. cerevisiae deletion strains, locus YNL298W, strain CLA4, hits give low values): 1.03; normalized growth (S. cerevisiae deletion strains, locus YNL307C, strain MCK1, hits give low values): 1; normalized growth (S. cerevisiae deletion strains, locus YNL322C, strain KRE1, hits give low values): 0.996; normalized growth (S. cerevisiae deletion strains, locus YNR052C, strain pop2, hits give low values): 0.994; normalized growth (S. cerevisiae deletion strains, locus YOL006C, strain TOP1, hits give low values): 0.973; normalized growth (S. cerevisiae deletion strains, locus YOL012C, strain htz1): 0.983; normalized growth (S. cerevisiae deletion strains, locus YOL147C, strain pex11, hits give low values): 0.992; normalized growth (S. cerevisiae deletion strains, locus YOR061W, strain CKA2, hits give low values): 1; normalized growth (S. cerevisiae deletion strains, locus YOR069W, strain VPS5, hits give low values): 0.998; normalized growth (S. cerevisiae deletion strains, locus YOR136W, strain idh2, hits give low values): 0.993; normalized growth (S. cerevisiae deletion strains, locus YOR144C, strain elg1, hits give low values): 0.997; normalized growth (S. cerevisiae deletion strains, locus YOR184W, strain ser1, hits give low values): 0.982; normalized growth (S. cerevisiae deletion strains, locus YOR231W, strain MKK1, hits give low values): 1.01; normalized growth (S. cerevisiae deletion strains, locus YOR316C, strain cot1, hits give low values): 0.989; normalized growth (S. cerevisiae deletion strains, locus YPL055C, strain LGE1, hits give low values): 0.97; normalized growth (S. cerevisiae deletion strains, locus YPL241C, strain CIN2, hits give low values): 1; normalized growth (S. cerevisiae deletion strains, locus YPL256C, strain CLN2, hits give low values): 0.993; normalized growth (S. cerevisiae deletion strains, locus YPR119W, strain clb2, hits give low values): 0.993; normalized growth (S. cerevisiae deletion strains, locus YPR141C, strain kar3, hits give low values): 1.01; normalized growth (S. cerevisiae deletion strains, locus YPR163C, strain tif3, hits give low values): 1.01; normalized growth (S. cerevisiae deletion strains, locus YPR167C, strain met16, hits give low values): 0.991; normalized growth (S. cerevisiae deletion strains, strain wtn01, hits give low values): 0.977; normalized growth (S. cerevisiae strains, strain wild type, hits give low values): 0.99
